Laboratory results reported in PubChem BioAssay (NCATS).
Activity calls are given as the source filed them. Unless noted, calls follow the shape of the dose curve; as a rule, active = well fitted curve in the direction sought with a large enough effect; inconclusive = small, poorly fitted or top-dose-only effect, or another doubt; inactive = no such curve, though single readings can be large; an effect the other way counts as inactive or inconclusive.

Tests used:
[1] = Cell Viability - LYMP2-009 (AID 968); also: potency is read from the fitted curve at half-maximal effect; nearly all actives have a fitted effect of over 55% in size
[2] = Cell Viability - LYMP2-011 (AID 969); also: potency is read from the fitted curve at half-maximal effect; nearly all actives have a fitted effect of over 60% in size
How it was run: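 2500 cells/well, 5 hr 37 C; compound added, 24 hr 37 C; CellTiter-Glo 30 min RT; luminescence. qHTS concentration-response, Hill-equation AC50. Tetraoctylammonium bromide positive control.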

[3] = Cell Viability - LYMP2-013 (AID 970); also: potency is read from the fitted curve at half-maximal effect; nearly all actives have a fitted effect of over 55% in size
How it was run: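 qHTS; 2500 lymphoblastoid cells/well; 5 hr 37 C settle; cpd 24 hr 37 C; CellTiter-Glo, 30 min RT; luminescence. AC50 = Hill fit.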

[4] = Cell Viability - LYMP2-015 (AID 971); also: potency is read from the fitted curve at half-maximal effect; nearly all actives have a fitted effect of over 55% in size
How it was run: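 Luminescent ATP read-out (CellTiter-Glo) served as the viability measure after lymphoblastoid cells were exposed to compounds for 24 hours at 37 C. Concentration-response data were fitted with the Hill equation to give AC50.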

[5] = Cell Viability - LYMP2-017 (AID 972); also: potency is read from the fitted curve at half-maximal effect; nearly all actives have a fitted effect of over 55% in size
How it was run: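 2500 cells/well, 5 h 37 C; cpd 24 h 37 C in complete medium; CellTiter-Glo, 30 min RT; luminescence (ATP). AC50 via Hill fit, qHTS.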

[6] = Cell Viability - LYMP2-019 (AID 973)
How it was run: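 Luminescent ATP read-out (CellTiter-Glo, 30 min room temperature) served as the viability measure after 24 hr treatment of lymphoblastoid cells at 37 C. Concentration-response data were fitted to the Hill equation for AC50.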

[7] = Cell Viability - LYMP2-021 (AID 974)
How it was run: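 Plate 2500 lymphoblastoid cells per well and incubate 5 hr at 37 C. Add compounds over a concentration range and incubate 24 hr at 37 C. Add CellTiter-Glo, wait 30 min at room temperature, read luminescence.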

[8] = Cell Viability - LYMP2-023 (AID 975)
How it was run: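 2500 cells/well, 5 hr 37 C; cpd 24 hr 37 C; CellTiter-Glo, 30 min RT; luminescence. qHTS conc-response, Hill fit -> AC50. Pos ctrl tetraoctylammonium bromide.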

[9] = Cell Viability - LYMP2-025 (AID 976); also: potency is read from the fitted curve at half-maximal effect
How it was run: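 Seed 2500 LYMP2-025 cells/well; 5 hr at 37 C; add compound; 24 hr at 37 C; add CellTiter-Glo; 30 min RT; read luminescence. AC50 from Hill-modelled concentration-response.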

[10] = Cell Viability - LYMP2-002 (AID 977); also: potency is read from the fitted curve at half-maximal effect
How it was run: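 Luminescent ATP readout (CellTiter-Glo, 30 min room temperature) after 24 h compound exposure at 37 C of a human lymphoblastoid line, 2500 cells/well. AC50 values derived by standard Hill fitting of qHTS concentration-response data.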

[11] = Cell Viability - LYMP2-006 (AID 978); also: potency is read from the fitted curve at half-maximal effect; nearly all actives have a fitted effect of over 60% in size
How it was run: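 Potency values are Hill-fit AC50s for decreases in intracellular ATP (CellTiter-Glo luminescence). LYMP2-006 lymphoblastoid cells, 2500 per well, were exposed to compound in complete culture medium for 24 hr at 37 C.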

[12] = Cell Viability - LYMP2-007 (AID 979);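 also: potency is read from the fitted curve at half-maximal effect; cells exposed to compound for 24 h before reading; nearly all actives have a fitted effect of over 60% in size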
How it was run: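 Luminescent ATP signal (CellTiter-Glo) serves as the viability read-out after 24 hr compound treatment of lymphoblastoid cells in complete medium at 37 C. Concentration-response data were fitted to the Hill equation to give AC50 values.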

[13] = Cell Viability - LYMP2-008 (AID 980); also: potency is read from the fitted curve at half-maximal effect; nearly all actives have a fitted effect of over 60% in size
How it was run: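 qHTS, human lymphoblastoid line, 2500 cells/well; 5 hr preincubation, 24 hr compound, 37 C. CellTiter-Glo ATP luminescence. AC50 via Hill equation. Tetraoctylammonium bromide positive control.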

[14] = Cell Viability - LYMP2-010 (AID 981)
How it was run: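 Luminescent ATP signal (CellTiter-Glo) served as the viability read-out. Cells of the human lymphoblastoid line were treated with compound over a concentration range for 24 hours at 37 C, and AC50 values came from Hill-equation modeling.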

[15] = Cell Viability - LYMP2-012 (AID 982)
[16] = Cell Viability - LYMP2-014 (AID 983); also: potency is read from the fitted curve at half-maximal effect; nearly all actives have a fitted effect of over 50% in size
How it was run: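 Luminescent ATP signal (CellTiter-Glo, 30 min at room temperature) serves as the viability read-out after 24 hr compound exposure at 37 C. Cells were seeded at 2500 per well and settled 5 hr beforehand.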

[17] = Cell Viability - LYMP2-016 (AID 984)
How it was run: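 Cytotoxicity was scored by luminescent ATP content (CellTiter-Glo) after 24 h compound exposure at 37 C of a human lymphoblastoid line at 2500 cells/well. Concentration-response data were fitted to the Hill equation for AC50.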

[18] = Cell Viability - LYMP2-018 (AID 985); also: potency is read from the fitted curve at half-maximal effect; nearly all actives have a fitted effect of over 50% in size
How it was run: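 Luminescent ATP signal (CellTiter-Glo, read after 30 min at room temperature) reports viable cells after 24 hr compound treatment at 37 C. Concentration-response data were fitted to the standard Hill equation for AC50.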

[19] = Cell Viability - LYMP2-020 (AID 986)
How it was run: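 Luminescent ATP signal (CellTiter-Glo, 30 min at room temperature) is the read-out after 24 h compound treatment of lymphoblastoid cells at 37 C. AC50 values come from Hill-equation fits across concentrations.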

[20] = Cell Viability - LYMP2-022 (AID 987)
How it was run: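 qHTS: human lymphoblastoid cells 2500/well; 5 hr 37 C; cpd added; 24 hr 37 C; CellTiter-Glo, 30 min RT; luminescence. AC50 via Hill fit; tetraoctylammonium bromide positive ctrl.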

[21] = Cell Viability - LYMP2-024 (AID 988)
How it was run: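 Steps: seed 2500 cells/well, 5 hr 37 C; add compound, 24 hr 37 C; add CellTiter-Glo, 30 min room temperature; read luminescence. AC50 derived by Hill modelling of concentration-dependent ATP loss.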

[22] = Cell Viability - LYMP2-026 (AID 989); also: potency is read from the fitted curve at half-maximal effect; nearly all actives have a fitted effect of over 50% in size
How it was run: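 Luminescent ATP signal (CellTiter-Glo, 30 min room temperature) measures viable lymphoblastoid cells after 24 hr compound treatment at 37 C. Decreased ATP reflects acute toxicity; AC50 values come from Hill-equation modeling.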

[23] = Cell Viability - LYMP1-002 - Assay at 24 hr (AID 993); also: potency is read from the fitted curve at half-maximal effect
How it was run: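 Cells plated 2500/well, 5 hr 37 C; compounds added, 24 hr 37 C; CellTiter-Glo added, 30 min RT; luminescence read. Tetraoctylammonium bromide positive control. Hill-equation AC50.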

[24] = Cell Viability - LYMP1-002 - Assay at 40 hr (AID 994)
How it was run: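 Luminescent ATP signal served as the viability readout, with decreases taken as toxicity. Cells were treated with compounds across a concentration range for 40 hours at 37 C, and AC50 values came from standard Hill modeling.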

[25] = target: Estrogen receptor (Homo sapiens) (UniProt P03372); test: qHTS assay for small molecule antagonists of estrogen receptor alpha signaling (AID 588513; active = well fitted curve in the direction sought with a large enough effect in the signal ratio, with a control signal flat, not every such curve was filed as active; inconclusive = small, poorly fitted or top-dose-only effect, or effect the other way, or a change in a side signal; inactive = no such curve, though single readings can be large or run the other way; the % refers to the signal ratio; also: potency is read from the fitted curve at half-maximal effect)
Sequence of Estrogen receptor (Homo sapiens) (P03372 whole entry, looked up): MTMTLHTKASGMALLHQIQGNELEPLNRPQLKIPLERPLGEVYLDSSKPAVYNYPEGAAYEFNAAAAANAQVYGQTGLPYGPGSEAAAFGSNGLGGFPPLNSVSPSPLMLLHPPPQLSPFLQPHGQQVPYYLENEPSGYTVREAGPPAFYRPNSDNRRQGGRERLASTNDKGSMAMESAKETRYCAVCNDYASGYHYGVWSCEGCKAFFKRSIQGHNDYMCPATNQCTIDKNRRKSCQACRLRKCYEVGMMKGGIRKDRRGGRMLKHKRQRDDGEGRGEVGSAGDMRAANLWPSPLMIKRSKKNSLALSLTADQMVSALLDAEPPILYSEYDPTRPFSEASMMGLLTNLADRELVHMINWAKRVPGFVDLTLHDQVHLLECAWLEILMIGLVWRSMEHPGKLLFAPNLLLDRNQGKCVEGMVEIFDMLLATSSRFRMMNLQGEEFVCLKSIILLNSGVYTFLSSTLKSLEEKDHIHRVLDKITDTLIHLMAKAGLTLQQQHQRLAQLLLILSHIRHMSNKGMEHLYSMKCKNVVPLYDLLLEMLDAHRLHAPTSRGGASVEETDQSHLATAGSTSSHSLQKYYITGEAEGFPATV
How it was run: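 Antagonist mode: inhibition of 0.5 nM 17-beta-estradiol-driven beta-lactamase reporter in HEK 293 ER-alpha-UAS-bla cells, 18 h at 37C, CCF4 readout after 2 h at RT. Normalised to estradiol and DMSO; titration fitted to Hill.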

[26] = target: Estrogen receptor (Homo sapiens) (UniProt P03372); test: qHTS assay for small molecule agonists of estrogen receptor alpha signaling (AID 588514; calls by dose curve;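 also: 0% = vehicle only and 100% = reference agonist; nearly all actives have a fitted effect of over 70% in size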)
How it was run: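 Cells were plated at 5000/well, incubated 4 hrs at 37 C, dosed with compound titration series, incubated 18 hrs at 37 C, loaded with CCF4 dye for 2 hrs at RT, then fluorescence was read.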

[27] = target: Bile acid receptor (Homo sapiens) (UniProt Q96RI1); test: qHTS assay for small molecule agonists of farnesoid X receptor signaling (AID 588527; calls by dose curve;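 also: series mostly up to about 77 µM; 0% = vehicle basal and 100% = reference agonist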); settings: HEK293T FXR-UAS-bla, beta-lactamase ratio, 16 h; activation: active compounds read high
Sequence of Bile acid receptor (Homo sapiens) (Q96RI1 whole entry, looked up): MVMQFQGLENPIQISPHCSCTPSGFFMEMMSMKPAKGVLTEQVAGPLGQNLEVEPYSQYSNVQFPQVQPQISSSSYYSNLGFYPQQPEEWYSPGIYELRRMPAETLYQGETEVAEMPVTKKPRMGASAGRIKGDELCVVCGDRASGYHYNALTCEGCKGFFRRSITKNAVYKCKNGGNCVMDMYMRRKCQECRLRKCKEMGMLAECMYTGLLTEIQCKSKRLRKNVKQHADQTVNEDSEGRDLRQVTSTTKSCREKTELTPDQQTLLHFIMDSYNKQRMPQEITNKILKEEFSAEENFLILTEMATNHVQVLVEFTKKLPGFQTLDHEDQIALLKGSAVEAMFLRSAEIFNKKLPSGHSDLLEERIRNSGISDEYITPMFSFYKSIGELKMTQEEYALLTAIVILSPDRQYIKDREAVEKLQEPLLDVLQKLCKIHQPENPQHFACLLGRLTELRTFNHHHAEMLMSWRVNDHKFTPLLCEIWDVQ
How it was run: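 Read-out: beta-lactamase reporter fluorescence with CCF4 substrate in GeneBLAzer FXR-UAS-bla HEK293T cells, after 16 h compound exposure at 37 C. Response scaled between DMSO basal (0%) and chenodeoxycholic acid at 100 uM (100%).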

[28] = target: Thyroid hormone receptor beta (Homo sapiens) (UniProt P10828); test: qHTS assay for small molecule agonists of thyroid hormone receptor beta signaling (AID 588545; calls by dose curve)
Sequence of Thyroid hormone receptor beta (Homo sapiens) (P10828 whole entry, looked up): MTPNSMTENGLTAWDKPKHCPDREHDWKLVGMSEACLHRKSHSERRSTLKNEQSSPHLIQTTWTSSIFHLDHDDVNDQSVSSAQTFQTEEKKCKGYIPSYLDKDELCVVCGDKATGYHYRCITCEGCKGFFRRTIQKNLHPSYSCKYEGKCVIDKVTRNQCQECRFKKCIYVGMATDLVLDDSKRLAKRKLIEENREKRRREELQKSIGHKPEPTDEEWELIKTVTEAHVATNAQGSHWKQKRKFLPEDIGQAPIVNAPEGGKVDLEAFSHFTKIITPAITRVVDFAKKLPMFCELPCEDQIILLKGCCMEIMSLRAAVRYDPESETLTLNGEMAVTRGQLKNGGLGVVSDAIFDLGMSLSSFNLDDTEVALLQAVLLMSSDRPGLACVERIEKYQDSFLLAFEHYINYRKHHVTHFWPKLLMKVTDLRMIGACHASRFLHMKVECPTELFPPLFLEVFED
How it was run: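 Cells (2500/well) were seeded, incubated 4 hrs at 37 C, dosed with a compound series, incubated 18 hrs, loaded with CCF4 dye for 2 hrs at RT, then read for fluorescence. Data were scaled between DMSO (0%) and 10 nM T3 (100%).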

[29] = target: Voltage-gated inwardly rectifying potassium channel KCNH2 (Homo sapiens) (UniProt Q12809); test: qHTS Assay for Small Molecule Inhibitors of the Human hERG Channel Activity (AID 588834);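 also: top concentration of the series differs between compounds; % is scaled to controls: 0 for no effect and ±100 for the full control effect; lower thallium flux fluorescence means stronger hERG block; nearly all actives have a fitted effect of over 50% in size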
Sequence of Voltage-gated inwardly rectifying potassium channel KCNH2 (Homo sapiens) (Q12809 whole entry, looked up): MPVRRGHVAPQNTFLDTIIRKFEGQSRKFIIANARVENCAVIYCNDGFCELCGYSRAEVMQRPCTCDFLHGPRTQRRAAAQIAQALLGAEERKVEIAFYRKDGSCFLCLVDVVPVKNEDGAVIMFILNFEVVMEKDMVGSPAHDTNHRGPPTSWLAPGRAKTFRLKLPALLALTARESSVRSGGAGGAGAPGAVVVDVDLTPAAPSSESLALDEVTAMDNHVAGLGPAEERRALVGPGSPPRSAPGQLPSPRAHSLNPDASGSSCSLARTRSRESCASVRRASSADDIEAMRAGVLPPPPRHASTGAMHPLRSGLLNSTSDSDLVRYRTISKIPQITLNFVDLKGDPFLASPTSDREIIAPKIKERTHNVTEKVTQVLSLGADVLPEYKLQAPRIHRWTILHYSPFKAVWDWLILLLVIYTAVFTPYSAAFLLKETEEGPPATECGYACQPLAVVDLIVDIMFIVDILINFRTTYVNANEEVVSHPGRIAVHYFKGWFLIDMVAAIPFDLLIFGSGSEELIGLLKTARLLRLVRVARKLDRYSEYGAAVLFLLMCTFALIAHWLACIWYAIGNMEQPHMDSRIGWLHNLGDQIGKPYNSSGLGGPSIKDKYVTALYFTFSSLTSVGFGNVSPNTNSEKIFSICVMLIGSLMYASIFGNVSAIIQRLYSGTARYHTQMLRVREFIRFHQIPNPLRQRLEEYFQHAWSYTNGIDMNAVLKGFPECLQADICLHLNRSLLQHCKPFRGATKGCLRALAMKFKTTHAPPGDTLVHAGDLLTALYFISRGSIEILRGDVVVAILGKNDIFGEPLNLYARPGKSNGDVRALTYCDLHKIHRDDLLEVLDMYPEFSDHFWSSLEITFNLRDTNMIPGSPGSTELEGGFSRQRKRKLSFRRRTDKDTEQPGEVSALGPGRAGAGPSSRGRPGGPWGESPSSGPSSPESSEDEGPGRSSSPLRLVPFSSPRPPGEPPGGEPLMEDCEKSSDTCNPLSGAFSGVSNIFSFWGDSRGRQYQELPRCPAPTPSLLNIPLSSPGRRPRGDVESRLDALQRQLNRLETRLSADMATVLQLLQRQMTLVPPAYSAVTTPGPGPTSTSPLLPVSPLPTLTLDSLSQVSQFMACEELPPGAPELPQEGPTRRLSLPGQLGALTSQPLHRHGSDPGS
How it was run: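 Kinetic FDSS fluorescence; U2OS + hERG BacMam (~100 virus particles/cell); FluxOR Tl+ flux; ~10 min cpd; AC50 (Hill).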

[30] = qHTS assay for small molecule agonists of the antioxidant response element (ARE) signaling pathway (AID 651741; active = well fitted activation curve with a large enough effect in the signal ratio; inconclusive = small, poorly fitted or top-dose-only effect, or effect the other way, or a change in a side signal; the % refers to the signal ratio; also: potency is read from the fitted curve at half-maximal effect)
How it was run: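 Compounds in DMSO are pinned onto HepG2 ARE-bla cells (2,000/well) that were preincubated 5 h; plates stay 16 h at 37 C, then beta-lactamase activity is detected with LiveBLAzer B/G substrate by fluorescence.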

[31] = qHTS assay for small molecule activators of the p53 signaling pathway (AID 651743; active = well fitted activation curve with a large enough effect in the signal ratio, not every such curve was filed as active; inconclusive = small, poorly fitted or top-dose-only effect, or a change in a side signal; the % refers to the signal ratio; also: series mostly up to about 92 µM; % of control where 0% means no effect); settings: HCT-116 p53RE-bla, beta-lactamase FRET ratio, 16 h; activation: active compounds read high
How it was run: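 Cell-based beta-lactamase reporter (p53 response elements, HCT-116 background). After a 5-hour preincubation, cells received compound for 16 hours at 37 C; substrate development ran 2 hours at room temperature.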

[32] = qHTS assay for environmental chemicals that activate the Aryl hydrocarbon Receptor (AhR) signaling pathway (AID 651777); settings: 1A2-DRE human hepatoma cells, luciferase, 24 h; activation: active compounds read high; also: potency is read from the fitted curve at half-maximal effect; nearly all actives have a fitted effect of over 15% in size
How it was run: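 Human hepatoma 1A2-DRE cells, stably carrying a dioxin response element and CYP1A2 promoter driving luciferase, were exposed to compounds for 24 hr at 37 C and 5% CO2. Luciferase signal was then read after 30 min One-Glo at room temperature.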

[33] = target: Peroxisome proliferator-activated receptor alpha (Homo sapiens) (UniProt Q07869); test: qHTS assay for small molecule agonists of the peroxisome proliferator-activated receptor alpha (PPARalpha) signaling pathway (AID 651778); settings: PathHunter PPARalpha complementation, chemiluminescence, 6 h; max response: active compounds read high; also: % of control where 0% means no effect
Sequence of Peroxisome proliferator-activated receptor alpha (Homo sapiens) (Q07869 whole entry, looked up): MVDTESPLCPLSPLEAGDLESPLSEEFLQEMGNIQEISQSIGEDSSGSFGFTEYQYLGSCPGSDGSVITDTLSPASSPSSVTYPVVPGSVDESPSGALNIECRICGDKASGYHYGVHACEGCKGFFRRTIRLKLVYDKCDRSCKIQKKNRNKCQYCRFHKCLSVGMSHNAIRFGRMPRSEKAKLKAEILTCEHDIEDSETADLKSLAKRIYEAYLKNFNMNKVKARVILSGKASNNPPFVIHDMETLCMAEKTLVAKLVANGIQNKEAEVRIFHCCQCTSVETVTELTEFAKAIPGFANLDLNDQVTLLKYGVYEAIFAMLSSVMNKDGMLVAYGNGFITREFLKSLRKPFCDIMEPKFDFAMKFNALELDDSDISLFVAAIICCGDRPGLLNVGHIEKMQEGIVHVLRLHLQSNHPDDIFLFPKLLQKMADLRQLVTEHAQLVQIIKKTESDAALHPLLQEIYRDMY
How it was run: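 Cells plated at 2,000/well and held overnight at 37 C, 5% CO2, then compound added by pin tool for 6 hr; after PathHunter detection reagent and 60 min at room temperature, chemiluminescence from enzyme complementation was read.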

[34] = target: Nuclear receptor ROR-gamma (Homo sapiens) (UniProt P51449); test: qHTS assay for small molecule antagonists of the retinoid-related orphan receptor gamma (ROR-gamma) signaling pathway (AID 651802)
Sequence of Nuclear receptor ROR-gamma (Homo sapiens) (P51449 whole entry, looked up): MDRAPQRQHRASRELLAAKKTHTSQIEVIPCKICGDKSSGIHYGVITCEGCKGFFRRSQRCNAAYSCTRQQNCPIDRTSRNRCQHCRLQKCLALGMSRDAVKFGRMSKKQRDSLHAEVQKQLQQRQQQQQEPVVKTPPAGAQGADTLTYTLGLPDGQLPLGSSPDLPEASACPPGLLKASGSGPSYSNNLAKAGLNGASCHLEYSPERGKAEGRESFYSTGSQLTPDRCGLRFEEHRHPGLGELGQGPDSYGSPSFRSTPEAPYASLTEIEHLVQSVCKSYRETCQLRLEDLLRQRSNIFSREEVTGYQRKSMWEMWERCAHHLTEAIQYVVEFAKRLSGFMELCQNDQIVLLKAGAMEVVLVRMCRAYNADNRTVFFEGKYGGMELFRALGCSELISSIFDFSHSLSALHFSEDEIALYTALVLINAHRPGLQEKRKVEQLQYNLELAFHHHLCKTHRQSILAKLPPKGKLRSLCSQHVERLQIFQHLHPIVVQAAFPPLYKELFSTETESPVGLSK
How it was run: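 CHO, TET-inducible ROR + RORE-LUC reporter, 1536-well qHTS. Compound pinned, doxycycline added, 16hr 37C/5% CO2. ONE-Glo, 30 min RT, luminescence; signal drop scored as antagonism.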

[35] = qHTS assay for small molecule agonists of the antioxidant response element (ARE) signaling pathway measured by Nrf2-dependant transcriptional activity (AID 720636; active = well fitted curve in the direction sought with a large enough effect in the repeat runs; inconclusive = weak or mixed curves; inactive = no such curve, though single readings can be large; an effect the other way counts as inactive or inconclusive; also: potency is read from the fitted curve at half-maximal effect)
How it was run: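 ARE-luc HepG2 cells carrying an Nrf2-responsive luciferase reporter were plated in medium with 1% dialyzed FBS, left 6 hr at 37 C to attach, then exposed to compound for 16 hr. Luciferase luminescence was read after ONE-Glo addition.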

[36] = qHTS assay for cell viability of HEK293 cells (AID 743288); settings: ATP luminescence (CellTiter-Glo), 18 h; max response: active compounds read low
How it was run: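 Total intracellular ATP, measured with a luciferase-coupled reagent, indicates the number of viable HEK293 cells. Exposure to test chemicals lasts 18 h at 37 C in 1,536-well format at 2,000 cells/well.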

[37] = qHTS assay for cell viability of the p53RE-bla HCT-116 cell line (AID 743292)
How it was run: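 CellSensor p53RE-bla HCT-116 cells, 4,000/well, preincubated 5 h at 37 C, then exposed to compounds in DMSO for 16 h at 37 C. Viability read as CellTiter-Glo luminescence (intracellular ATP) after 30 min at room temperature.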

CN(C)c1ccc(N=O)cc1
active: Potency [1] 1000 nM | Potency [2] 2000 nM | Potency [3] 1580 nM | Potency [4] 1000 nM | Potency [5] 1000 nM | Potency [6] 1000 nM | Potency [7] 794 nM | Potency [8] 1260 nM | Potency [9] 2510 nM | Potency [10] 2510 nM | Potency [11] 2000 nM | Potency [12] 794 nM | Potency [13] 1260 nM | Potency [14] 631 nM | Potency [15] 631 nM | Potency [16] 2510 nM | Potency [17] 1580 nM | Potency [18] 1260 nM | Potency [19] 1260 nM | Potency [20] 631 nM | Potency [21] 501 nM | Potency [22] 2510 nM | Potency [23] 3980 nM | Potency [24] 6310 nM | Potency [25] 22400 nM [inconclusive] | Potency [30] 13300 nM | Potency [32] 70800 nM | Potency [34] 7500 nM | Potency [35] 26600 nM | Potency [36] 39800 nM
inactive: Potency [26] | activation [27] -4.92% | Potency [28] | Potency [29] | activation [31] -1.31% | max response [33] -3.57% | Potency [37]
